# Data as given in PubChem BioAssay AID1347046 (National Center for Advancing Translational Sciences (NCATS), 2019).
# Hit rate of the full screen: of about 1,400 compounds, about 940 (67%) were called active. About 27% were inconclusive and are not listed. The call rests on the fitted dose curve. So high a share suggests a set chosen from earlier hits. Not all results are given here.
# Molecular target: Atrial natriuretic peptide receptor 2 (Homo sapiens) (UniProt P20594)
# Assay: Natriuretic polypeptide receptor (hNpr2) antagonism - Subtype selectivity assay; further: nearly all actives have a fitted effect of over 70% in size
# Conditions: HEK293 hNpr2 GloSensor cGMP luminescence, CNP-stimulated
# Protocol: F. Fan, B. F. Binkowski, B. L. Butler, P. F. Stecha, M. K. Lewis, K. V. Wood, Novel genetically encoded biosensors using firefly luciferase. ACS Chem Biol 3, 346-351 (2008).
# PROTOCOL TABLE (as described by Inglese J, Shamu CE and Guy RK. 2007) SEQUENCE No. (e.g., 1, 2, 3, etc.); PARAMETER (e.g., Cells, Incubation, Reagent, etc.); VALUE and DESCRIPTION. 1. Cells. Seed 1500 HEK293 cGMP-sensor cells expressing hNpr2 per well in 4uL into Greiner 1536-well white/solid bottom high base, TC plates. 2. Incubation. Incubate plated cells at 37C in 5% CO2, 95% RH overnight. 3. Reagent. Add 1uL per well GloSensor reagent from Promega (2% final concentration) or CO2 independent media vehicle control to respective columns of Greiner 1536-well plates. 4. Incubation. Incubate plated cells at ambient temperature for 2 h., protect from light. 5. Compounds. Library compounds and DMSO vehicle control added at 23nL per well, transferred by Pin Tool. 6. Incubation. Incubate plated cells for 30 min. at ambient temperature, protect from light. 7. Detector. GloSensor baseline pre-read luminescence measured using CCD-based camera (Viewlux). 8. Compound. Add 1uL of hNppC peptide to 1 nM final concentration to stimulate hNpr2 or CO2 independent media as vehicle control. 9. Incubation. Incubate treated cells at ambient temperature for 20 min., protect from light. 10. Detector. GloSensor post-hNppC luminescence measured using CCD-based camera (Viewlux). NOTES (numbers refer to Sequence numbers above) 1. HEK293 cells expressing hNpr2 and GIP/pGS-40F were grown to 85-95% confluence (48-72 h) in T175 culture flasks (CO2 independent media supplemented with 10% FBS, 1% Pen/Strep antibiotics, and 1 ug/mL puromycin). Trypsinize and harvest cells from T175 culture flasks and filter through 40 um cell strainer. Cells counted with Invitrogen Countess (30,000,000 - 50,000,000 cells/flask). Cells diluted to a final concentration of 375 cells/uL in CO2 independent media and a Millipore multidrop used to dispense 1500 cells per well (4uL/well) into 13 1536-well Greiner White/Solid bottom, high base tissue-culture treated (TC) plates and one Aurora 1536-well Black/Clear bottom, low base, TC plate (for visual inspection of cell health throughout the duration of the assay). 2. Cells incubated for 24 h. at 37C in 95% RH incubator with metal lid having gas-exchange holes. 3. Prepare GloSensor Reagent (Promega): Reconstitute GloSensor luciferase substrate by adding 8.2mL Hepes buffer to 250mg substrate, mix well, protect from light and stored at -80C. Prepare a fresh 12% GloSensor solution in CO2 independent supplemented plating media (see above). Mix well and store at ambient temperature, protected from light. 1uL 12% GloSensor Luciferase Reagent added (2% final concentration) to respective columns of 13 x 1536-well Greiner plate with BioRaptr, 1uL CO2 independent plating media added to respective columns as vehicle control with BioRaptr. 4. Cells incubated for 2 h. at ambient temperature, protected from light with metal lid having gas-exchange holes. 5. 23nL of library compounds or DMSO vehicle control transferred to 13 Greiner white/solid bottom high base, TC plates in 11 interplate 1:3 titrations (see Yasgar, A. et al. 2008) with Pintool. 6. Cells incubated for 30-50 min. at ambient temperature protected from light with metal lid having gas-exchange holes. 7. Read cellular baseline GloSensor luminescence in presence of test library compounds on the ViewLux [Exposure = 10 s.; Gain = High; Speed = Slow; and Binning = 2X.] 8. hNppC peptide agonist solution prepared at 1 mM (in H2O) stock concentration. From this a working dilution was prepared at 6 nM in CO2 Independent media. 1uL of 6 nM hNppC agonist (1 nM final concentration) or CO2 Independent media vehicle control dispensed into respective columns of 13 x Greiner 1536-well white/solid bottom, tissue culture plates with BioRaptr. 9. Cells incubated for 20 min. at ambient temperature, protected from light with metal lid having gas-exchange holes. 10. […]
# Potency means the concentration at half of the fitted maximal effect.
# Sequence of Atrial natriuretic peptide receptor 2 (Homo sapiens) (P20594 whole entry, looked up): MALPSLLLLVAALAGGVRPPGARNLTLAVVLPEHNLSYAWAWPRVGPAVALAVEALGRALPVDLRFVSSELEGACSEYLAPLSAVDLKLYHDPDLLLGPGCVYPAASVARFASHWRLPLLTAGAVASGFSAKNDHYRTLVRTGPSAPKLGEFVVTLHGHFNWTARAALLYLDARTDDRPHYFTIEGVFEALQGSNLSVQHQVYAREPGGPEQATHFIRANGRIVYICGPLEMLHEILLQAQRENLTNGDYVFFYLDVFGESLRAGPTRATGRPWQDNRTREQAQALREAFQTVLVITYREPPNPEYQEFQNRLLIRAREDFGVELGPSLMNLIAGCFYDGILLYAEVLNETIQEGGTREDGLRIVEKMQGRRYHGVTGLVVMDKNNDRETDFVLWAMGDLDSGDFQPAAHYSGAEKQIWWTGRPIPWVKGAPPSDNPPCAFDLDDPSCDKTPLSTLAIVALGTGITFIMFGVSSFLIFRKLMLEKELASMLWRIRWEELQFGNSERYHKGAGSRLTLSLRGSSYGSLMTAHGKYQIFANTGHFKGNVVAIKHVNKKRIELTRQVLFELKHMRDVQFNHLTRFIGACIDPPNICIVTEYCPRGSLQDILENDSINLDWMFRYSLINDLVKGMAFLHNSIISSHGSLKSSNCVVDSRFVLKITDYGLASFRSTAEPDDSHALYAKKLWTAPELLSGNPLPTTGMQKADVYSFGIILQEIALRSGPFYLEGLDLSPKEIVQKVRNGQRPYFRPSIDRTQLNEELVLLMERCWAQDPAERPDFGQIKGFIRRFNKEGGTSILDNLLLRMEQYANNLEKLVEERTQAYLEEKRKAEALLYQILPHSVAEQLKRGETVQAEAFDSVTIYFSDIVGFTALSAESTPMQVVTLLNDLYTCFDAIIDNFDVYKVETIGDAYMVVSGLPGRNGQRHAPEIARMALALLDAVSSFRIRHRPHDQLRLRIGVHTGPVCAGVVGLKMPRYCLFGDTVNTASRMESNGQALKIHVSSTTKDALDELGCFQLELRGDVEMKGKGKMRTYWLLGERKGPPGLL
row,SMILES,Potency
1,COc1cc2c(cc1Oc1cccc(N(C)C)c1)NC(=O)C21CCN(c2cnccn2)CC1,19.3 µM (active)
2,COc1cc2c(cc1Oc1cccc(N(C)C)c1)NC(=O)C21CCN(Cc2ccccn2)CC1,21.7 µM (active)
3,CCC(CC)c1cc([C@H]2CN3CC[C@H]2C[C@@H]3CNS(=O)(=O)Cc2ccccc2)nc(-c2ccncc2)n1,21.7 µM (active)
4,COc1cc2c(cc1Oc1cccc(N(C)C)c1)NC(=O)C21CCN(CCC(C)C)CC1,28 µM (active)
5,COc1cc2c(cc1OCc1ccncc1)NC(=O)C21CCN(c2ncc(F)cn2)CC1,39.6 µM (active)
6,CCC(CC)c1cc([C@H]2CN3CC[C@H]2C[C@@H]3CNC(=O)NCc2ccccc2)nc(-c2ccncc2)n1,12.2 µM (active)
